Assay results reported in PubChem BioAssay (NCATS).
Inconclusive results are not listed. The source made the active and inactive calls. Unless noted, the call rests on the fitted dose curve; in most records, active means well fitted curve in the direction sought with a large enough effect; inconclusive means small, poorly fitted or top-dose-only effect, or another doubt; inactive means no such curve, though single readings can be large; an effect the other way counts as inactive or inconclusive.

Assays:
[1] = Cell Viability - LYMP2-001 (AID 921); further: series mostly up to about 92 µM; nearly all actives have a fitted effect of over 70% in size
In short: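 A lymphoblastoid cell line of human origin was treated with library compounds across a concentration series for 24 hours, and viable cell number was estimated from ATP-driven luciferase light output. Hill modeling gave AC50.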

[2] = Confirmation and Secondary Assay for Modulators of Hemoglobin Beta Chain Splicing at IVS2 705 locus (AID 930);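 further: HeLa cells stably expressing the EGFP-705 splicing reporter; series mostly up to about 46 µM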
In short: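 Restored EGFP fluorescence after 2-day compound exposure reports splicing correction in IVS2-705 EGFP reporter HeLa cells; positive control was 500 nM splice-blocking PNA oligo. Signal measured as well total peak GFP intensity (488 nm excitation).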

[3] = MultiTox-Fluor Cytotoxicity Assay - LYMP1-001 - Dead Cells (AID 946)
In short: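 Seed 2500 LYMP1-001 cells/well, incubate 5 hr at 37 C; add compound, 16 hr at 37 C; add MultiTox-Fluor reagent, 60 min RT; read dead-cell fluorescence Ex/Em=485/520. Normalize to DMSO and 15 uM tetraoctylammonium bromide.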

[4] = MultiTox-Fluor Cytotoxicity Assay - LYMP1-001 - Live Cells (AID 947)
[5] = Cell Viability - LYMP1-002 - Assay at 16 hr (AID 948)
In short: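 In this qHTS, lymphoblastoid LYMP1-002 cells (human) receive compounds for 16 hr at 37 C. Viability is taken from CellTiter-Glo ATP luminescence, and AC50 derives from standard Hill fits.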

[6] = MultiTox-Fluor Cytotoxicity Assay - LYMP1-002 - Live Cells (AID 955)
In short: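 Human lymphoblastoid LYMP1-002 cells, 2500/well in complete medium, rested 5 hr at 37 C, then exposed to compounds for 16 hr at 37 C. Live-cell protease cleavage of GF-AFC read by fluorescence (Ex/Em 405/510) after 60 min at room temperature; AC50 from Hill fits.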

[7] = MultiTox-Fluor Cytotoxicity Assay - LYMP1-002 - Dead Cells (AID 960); further: nearly all actives have a fitted effect of over 60% in size
In short: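 Human lymphoblastoid cells (LYMP1-002), 2500/well in complete medium, were exposed to compounds for 16 hr at 37 C. Dead-cell protease activity was read as bis-AAF-R110 fluorescence (Ex/Em 485/520), normalized to DMSO and 15 uM tetraoctylammonium bromide; AC50 from Hill fits.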

[8] = MultiTox-Fluor Cytotoxicity Assay - LYMP1-003 - Dead Cells (AID 961); further: nearly all actives have a fitted effect of over 70% in size
In short: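 LYMP1-003 lymphoblastoid, 2500 cells/well, 5 hr settle then 16 hr cpd at 37 C; MultiTox-Fluor reagent 60 min RT; Ex/Em 485/520 dead-cell signal; norm. DMSO = 0%, 15 uM tetraoctylammonium bromide = 100%; Hill AC50.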

[9] = MultiTox-Fluor Cytotoxicity Assay - LYMP1-003 - Live Cells (AID 962);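 further: cytotoxic hits lower the live-cell protease signal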
In short: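 LYMP1-003 human lymphoblastoid cells (2500/well) in complete medium were preincubated 5 hr at 37 C, then exposed to compounds for 16 hr at 37 C. Live-cell protease cleavage of GF-AFC read by fluorescence (Ex/Em 405/510); AC50 from Hill fits.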

[10] = Cell Viability - LYMP1-003 - Assay at 24 hr (AID 963)
In short: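 Human lymphoblastoid LYMP1-003 cells (2500/well) were rested 5 hr at 37 C, then exposed to compounds in complete medium for 24 hr at 37 C. Cellular ATP was quantified by CellTiter-Glo luminescence, and AC50 values came from Hill fits of concentration-response data.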

[11] = Cell Viability - LYMP1-003 - Assay at 40 hr (AID 964); further: series mostly up to about 92 µM; nearly all actives have a fitted effect of over 60% in size
In short: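 Human lymphoblastoid LYMP1-003 cells, 2500/well in complete medium, rested 5 hr at 37 C, then exposed to compounds for 40 hr at 37 C. Viability read as intracellular ATP by CellTiter-Glo luminescence; AC50 from Hill fits of concentration-response data.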

[12] = target: Pyruvate kinase (Leishmania mexicana) (UniProt Q27686); assay: qHTS Validation Assay for Inhibitors of Leishmania Mexicana Pyruvate Kinase (AID 945)
Chain of Pyruvate kinase (Leishmania mexicana) (Q27686 2-499 E452W): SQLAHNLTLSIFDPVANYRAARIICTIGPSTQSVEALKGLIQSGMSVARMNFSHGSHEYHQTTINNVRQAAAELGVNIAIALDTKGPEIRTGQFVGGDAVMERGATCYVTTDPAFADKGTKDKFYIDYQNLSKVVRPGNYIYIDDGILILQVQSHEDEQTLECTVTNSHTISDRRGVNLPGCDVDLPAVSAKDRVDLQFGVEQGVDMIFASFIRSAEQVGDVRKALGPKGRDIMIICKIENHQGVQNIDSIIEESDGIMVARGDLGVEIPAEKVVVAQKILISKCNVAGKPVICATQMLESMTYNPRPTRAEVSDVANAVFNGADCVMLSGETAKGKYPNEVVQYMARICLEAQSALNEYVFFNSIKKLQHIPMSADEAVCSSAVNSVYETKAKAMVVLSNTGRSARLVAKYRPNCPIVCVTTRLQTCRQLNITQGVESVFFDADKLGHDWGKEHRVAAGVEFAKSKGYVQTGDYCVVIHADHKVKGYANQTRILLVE
In short: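 Purified LmPYK (E451W mutant, 0.2 nM) was incubated 1 h at room temperature with 0.5 mM PEP and 0.1 mM ADP in 50 mM imidazole pH 7.2, 50 mM KCl, 7 mM MgCl2; ATP formed was read by PKLight luminescence, normalized to DMSO wells.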

[13] = target: Pyruvate kinase PKM (Homo sapiens) (UniProt P14618); assay: qHTS Assay for Activators of Human Muscle Pyruvate Kinase (AID 954; active means well fitted curve in the direction sought with a large enough effect, not every such curve was filed as active)
Chain of Pyruvate kinase PKM (Homo sapiens) (P14618 whole entry, looked up): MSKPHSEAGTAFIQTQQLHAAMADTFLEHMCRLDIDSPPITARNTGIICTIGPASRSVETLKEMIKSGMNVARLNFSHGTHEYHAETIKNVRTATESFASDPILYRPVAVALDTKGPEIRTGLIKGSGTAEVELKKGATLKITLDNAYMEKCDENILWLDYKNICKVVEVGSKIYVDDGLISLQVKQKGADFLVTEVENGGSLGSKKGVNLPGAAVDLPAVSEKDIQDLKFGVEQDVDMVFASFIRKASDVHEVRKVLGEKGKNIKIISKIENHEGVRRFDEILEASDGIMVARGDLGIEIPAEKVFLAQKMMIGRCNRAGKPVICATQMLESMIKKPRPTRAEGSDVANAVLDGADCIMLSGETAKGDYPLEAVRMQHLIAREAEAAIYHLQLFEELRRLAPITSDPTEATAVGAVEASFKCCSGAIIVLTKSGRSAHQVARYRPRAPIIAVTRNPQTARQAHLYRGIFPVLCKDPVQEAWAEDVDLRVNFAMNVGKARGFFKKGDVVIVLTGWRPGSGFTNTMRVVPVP
In short: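 Reaction: 0.1 nM purified PKM2 with 0.5 mM phosphoenolpyruvate and 0.1 mM ADP, room temperature, 1 h. Readout: luciferase-based ATP luminescence after stop reagent. Activators judged against a 0.3 nM enzyme column.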

[14] = target: Muscarinic acetylcholine receptor M1 (Rattus norvegicus) (UniProt P08482); assay: qHTS Assay for Antagonists of Acetylcholine Muscarinic M1 Receptor: Measurement of IP-One Response (AID 944); further: nearly all actives have a fitted effect of over 75% in size
Chain of Muscarinic acetylcholine receptor M1 (Rattus norvegicus) (P08482 whole entry, looked up): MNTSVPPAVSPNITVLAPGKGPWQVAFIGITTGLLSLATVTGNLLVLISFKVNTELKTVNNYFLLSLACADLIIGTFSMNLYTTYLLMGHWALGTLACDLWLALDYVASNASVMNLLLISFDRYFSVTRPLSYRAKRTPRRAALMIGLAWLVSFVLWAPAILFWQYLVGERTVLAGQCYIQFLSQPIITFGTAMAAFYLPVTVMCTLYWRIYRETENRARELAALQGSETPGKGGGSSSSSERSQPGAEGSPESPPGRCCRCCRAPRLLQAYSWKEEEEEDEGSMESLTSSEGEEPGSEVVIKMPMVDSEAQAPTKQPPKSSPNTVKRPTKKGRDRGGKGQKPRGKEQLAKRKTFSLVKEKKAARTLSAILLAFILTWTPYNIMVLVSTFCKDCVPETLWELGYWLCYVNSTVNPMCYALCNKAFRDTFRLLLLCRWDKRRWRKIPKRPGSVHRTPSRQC
In short: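 CHO cells expressing rat M1 receptor, recovered overnight, were pre-incubated 10 min with compound, then stimulated 30 min with carbachol at EC80 (200 nM) in LiCl-containing buffer, pH 7.4. IP1 accumulation was read by HTRF (620/665 nm).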

Measured: Potency

CS(=O)(=O)OCCCCOS(C)(=O)=O
not listed: [12] | [13] | [14]
inactive: all other assays above

Nc1ccc(S(N)(=O)=O)cc1
not listed: [1] | [12] | [13] | [14]
inactive: all other assays above

CC1(C)C(=O)N(CCN2CCC(C(=O)c3ccc(F)cc3)CC2)c2ccccc21
inactive: [12] | [13]

Cc1ncc([N+](=O)[O-])n1CC(C)O (configuration not stated)
inactive: [2]

O=C1c2ccccc2-c2n[nH]c3cccc1c23
inactive: [14] | [12] | [13]

Nc1cc(C(Cl)=C(Cl)Cl)c(S(N)(=O)=O)cc1S(N)(=O)=O
inactive: [2]

O=c1oc2cc(O)ccc2s1
inactive: [2]

O=C(O)c1cc(=O)c2c(OCC(O)COc3cccc4oc(C(=O)O)cc(=O)c34)cccc2o1
inactive: [2]

CCCOc1ccc2nc(NC(=O)OC)[nH]c2c1
inactive: [2]

Cc1cc(O)c2c(c1)C(=O)c1cc(O)cc(O)c1C2=O
not listed: [1] | [2] | [4]
inactive: all other assays above
